Several values for one entry are separate records, joined by “and”; a condition that tells them apart may be missing. Equal entries are not always repeated. This is part of a sample that, as a whole, favours compounds with a hit. Of some 83,000 tested, about 20% had one in any assay.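 Cells were grown in 96-well plates and exposed to the test compound at a single concentration for 48 hours; results are reported as percent growth, with values below 10 considered active.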 Activity calls are given as the source filed them.
Test system: HL-60(TB) leukemia
Experiment: NCI-60 one-dose screen, 48 h (100 = growth as untreated, 0 = no growth, -100 = all killed)
Details: 10 µM unless noted

Q: With O=[N+]([O-])c1ccc2[nH]cc(-c3c4ccccc4cc4[nH]c5ccc([N+](=O)[O-])cc5c34)c2c1 as the compound, how does the growth read?
A: Its growth is 11.7% (inactive).

Q: Which growth does the source give for COC(=O)[C@]12CC[C@@H](C)[C@H](C)[C@@H]1C1=CC[C@@H]3[C@@]4(C)C/C(=N\O)[C@H](O)[C@@]5(C)COC(=C45)C[C@@]3(C)[C@]1(C)CC2 here?
A: The growth was -59.8% (active).

Q: Which growth does the source give for NC1CCC(C(=O)O)CC1 (centres undefined) here?
A: The growth was 113% (inactive) and 110% (inactive).

Q: Which growth does the source give for N#Cc1c(N)nc2c(nnn2-c2cccc(C(F)(F)F)c2)c1N here?
A: Its growth is 95.2% (inactive).

Q: With CC1=C(Nc2ccc(N3CCN(C)CC3)cc2)C(=O)c2cncnc2C1=O as the compound, how does the growth read?
A: The growth was -26.6% (active).

Q: How did the growth turn out when CCC[C@H](N[C@@H](C)C(=O)N1[C@H](C(=O)O)C[C@@H]2CCCC[C@@H]21)C(=O)OCC was run?
A: Its growth is 116% (inactive).

Q: With COc1cc(C2CC(c3cccc(Nc4ccnc5cc(Cl)ccc45)c3)=NN2C=O)cc(OC)c1OC (centres undefined) as the compound, how does the growth read?
A: Its growth is -7.92% (active).

Q: For O=C(Nc1ccc(N2CCNCC2)cc1)c1[nH]ncc1Nc1cc(C2CC2)ncn1, which growth is on record?
A: The growth was 67.9% (inactive).

Q: Which growth does the source give for COc1ccc2c(CCC(c3ccccc3)c3ccccc3)c3[n+](cc2c1OC)CCc1cc2c(cc1-3)OCO2 here?
A: Its growth is -40.6% (active).

Q: With Cn1c(=O)n(-c2ccc(C(C)(C)C#N)cc2)c2c3cc(-c4cnc5ccccc5c4)ccc3ncc21 as the compound, how does the growth read?
A: Its growth is 10.3% (inactive) and -11.9% (active).

Q: With NC1=NC(=O)C(c2ccccc2)(c2ccccc2)S1 as the compound, how does the growth read?
A: The growth was 97.9% (inactive).

Q: How did the growth turn out when O=C(O)CC(Cl)C(Cl)CC(=O)O (centres undefined) was run?
A: The growth was 99.5% (inactive).

Q: With CCc1cccc2c3c(sc12)C(c1ccc(F)cc1)C(C#N)=C(N)O3 (centres undefined) as the compound, how does the growth read?
A: Its growth is 1.86% (active).

Q: CC(O)Cn1cnc2c1c(=O)n(C)c(=O)n2C (centres undefined) was tested. Which growth did it give?
A: Its growth is 97.1% (inactive).

Q: How did the growth turn out when CCN(CC)CCC(CNc1ccnc2cc(Cl)ccc12)c1ccc(OC)cc1 (centres undefined) was run?
A: Its growth is 63.7% (inactive) and 61.7% (inactive).

Q: With FC(F)(F)c1cccc(-c2[nH]ncc2-c2nnnn2-c2ccccc2)c1 as the compound, how does the growth read?
A: The growth was 3.68% (active).

Q: With CN(C)c1ccc(C(Cc2ccc3ccccc3n2)Cc2ccc3ccccc3n2)cc1 as the compound, how does the growth read?
A: The growth was 16% (inactive) and 73.5% (inactive).

Q: Which growth does the source give for COc1ccccc1/C=C/C(=O)/C=C/c1ccccc1OC here?
A: The growth was 15.1% (inactive) and 18.7% (inactive).

Q: Which growth does the source give for Cc1[nH]c(C(=O)Nc2ccccc2OCc2cccc(C(=O)NCCN)c2)c(Cl)c1Cl here?
A: The growth was 45% (inactive).

Q: Cc1cc(C(C)(C)C)ccc1S was tested. Which growth did it give?
A: The growth was 111% (inactive).

Q: How did the growth turn out when O=C(Nc1ccc([N+](=O)[O-])cc1Cl)c1cc(Cl)ccc1O was run?
A: Its growth is -30.7% (active) and -30.9% (active).

Q: For COc1cc2cc(Oc3ccc(NC(=O)Nc4ccc(Cl)c(Cl)c4)cc3)c(C)nc2cc1OCCN1CCOCC1, which growth is on record?
A: Its growth is 97.9% (inactive).

Q: Which growth does the source give for COc1ccc2cc3[n+](cc2c1OC)CCc1cc2c(cc1-3)OCO2 here?
A: The growth was 75.4% (inactive) and 70.1% (inactive).

Q: With CC1=C(C(=O)OC(C)C)C(c2ccc3c(c2)OCO3)NC(=S)N1 (centres undefined) as the compound, how does the growth read?
A: The growth was 105% (inactive).

Q: How did the growth turn out when Nc1nc(N)c2cc(Sc3ccc(Cl)cc3)ccc2n1 was run?
A: Its growth is 27.5% (inactive).

Q: For COc1ccc2nc(Cl)cc(C)c2c1, which growth is on record?
A: Its growth is 89.3% (inactive) and 9.88% (active).

Q: How did the growth turn out when Clc1ccc(-c2ccc(CNCC3CCNCC3)o2)c(-c2ccccc2)c1 was run?
A: The growth was -62.3% (active).

Q: For O=C(Nc1nn(-c2ccc(Cl)cc2Cl)nc1-c1ccccc1)c1ccccc1, which growth is on record?
A: The growth was 83.8% (inactive).

Q: For COc1ccc(CCn2cnn3c(=O)c4ccccc4nc3c2=O)cc1OC, which growth is on record?
A: The growth was 92.4% (inactive) and 103% (inactive).

Q: With COc1ccc(/C=c2\sc3n(c2=O)C2C(NN=3)N(C)C(=O)N2C)cc1 (centres undefined) as the compound, how does the growth read?
A: The growth was -47.5% (active).

Q: Which growth does the source give for Cc1[nH]c(C(=O)Nc2ccc(C(=O)N3CCN(c4cc5c(cc4F)c(=O)c(C(=O)O)cn5C4CC4)CC3)cc2OC(C)C)c(Cl)c1Cl here?
A: The growth was 92.7% (inactive).

Q: Which growth does the source give for Cc1c2ccccc2c(C)c2c1ccc1ccccc12 here?
A: Its growth is 69.9% (inactive).

Q: How did the growth turn out when CN1C(=O)N(C)C2C1NN=c1s/c(=C\c3c[nH]c4ccccc34)c(=O)n12 (centres undefined) was run?
A: The growth was -34.1% (active).

Q: CCC(CC)COC(=O)c1ccc(O)c(O)c1 was tested. Which growth did it give?
A: Its growth is 8.36% (active).

Q: For Cc1cc(NC(=O)NC(=O)c2ccccc2N(C)C)ccc1Oc1ncc(Br)cn1, which growth is on record?
A: Its growth is -13.6% (active) and 20.7% (inactive).

Q: Cn1c2c(Cl)c(Cl)ccc2c2ccn3c(=O)c4ccccc4nc3c21 was tested. Which growth did it give?
A: Its growth is 106% (inactive).

Q: C=C1C(=O)O[C@H]2[C@H]1CC/C(COC(=O)Nc1nc3ccccc3[nH]1)=C\CC[C@@]1(C)O[C@@H]21 was tested. Which growth did it give?
A: Its growth is 5.13% (active).

Q: For CCCCC(=O)Nc1ncc(Cc2ccc(Cl)cc2)s1, which growth is on record?
A: The growth was 66.1% (inactive).

Q: With Cc1ccccc1/C=C1\CN(C(=O)OC(C)(C)C)C/C(=C\c2ccccc2C)C1=O as the compound, how does the growth read?
A: The growth was 40.6% (inactive).

Source: PubChem BioAssay (NCI)
